Screens as filed in PubChem BioAssay.
DAX1 inh-1 – NR0B1 (DAX1) inhibition; HEK293 Gal4-DAX1 luciferase reporter, luminescence; P51843; hit rate 0.99% among 340,000; AID 504766; inhibition, % at 6.75 µM;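 active means inhibition above the mean over all tested compounds plus 3 SD, cut at about 4.2% in these data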;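 further: inhibition shows as a rise in luminescence from relieved DAX1 repression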
ssDAF-12 act – S. stercoralis DAF-12 activation, primary screen; HEK293 ssDAF-12/GRIP1 lit1-tk-luc reporter, luminescence; % of 3 µM dafachronic acid response; activation, % at 6.8 µM; hit rate 1% among 370,000;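 active means activation above the mean over all tested compounds plus 3 SD, cut at about 0.9% in these data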
AHR activator – activators of human aryl hydrocarbon receptor; P35869; AHR-responsive luciferase reporter cells, luminescence; activation, % at 5 µM; hit rate 2.5% among 320,000; AID 2796; in the data active means activation above about 47%
hcDAF12 agonist – activates DAF-12 receptor from parasite H. contortus; HEK293 hcDAF-12 lit1-tk-luc reporter, luminescence; 0% DMSO, 100% Δ7-dafachronic acid; activation, % at 6.8 µM; hit rate 1.4% among 370,000;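 active means activation above the mean of all tested compounds plus 3 SD, cut at about 5.5% in these data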
hgDAF-12 ag – hgDAF-12 agonism, primary luciferase screen. activation, % at 6.8 µM. HEK293 GAL4-hgDAF12 UAS-luciferase reporter, agonist luminescence; normalized to butyrate control. hit rate 1.8% among 370,000;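 active means activation above a cutoff set at the mean of all screened compounds plus 3 SD, cut at about 10% in these data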
DAX1 inh-2 – DAX1 (NR0B1) inhibition, primary screen; inhibition, % at 6.8 µM; HEK293T StAR-luciferase reporter, SF-1/DAX-1 repression relief; AID 652010; hit rate 1.1% among 370,000;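 active means inhibition above the mean over all tested compounds plus 3 SD, cut at about 3.6% in these data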;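 further: higher inhibition means more luminescence from relief of DAX-1 repression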
AHR act cf – human AHR activation, confirmation; shares compounds with AHR activator; human cells, AHR-responsive luciferase reporter, luminescence; activation, % at 9 µM; hit rate 87% among 2,300; in the data active means activation above about 49%;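 further: HepG2 hepatoma cells carrying a DRE-driven firefly luciferase reporter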
PXR act counter – activates human PXR in AHR activator counter-screen | shares compounds with AHR activator | cell-based PXR reporter, luciferase luminescence | activation, % at 11.6 µM | hit rate 88% among 2,300; in the data active means activation above about 11%;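 further: human hepatoma DPX-2 cells expressing full-length human PXR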
Target sequence (O75469 whole entry, looked up): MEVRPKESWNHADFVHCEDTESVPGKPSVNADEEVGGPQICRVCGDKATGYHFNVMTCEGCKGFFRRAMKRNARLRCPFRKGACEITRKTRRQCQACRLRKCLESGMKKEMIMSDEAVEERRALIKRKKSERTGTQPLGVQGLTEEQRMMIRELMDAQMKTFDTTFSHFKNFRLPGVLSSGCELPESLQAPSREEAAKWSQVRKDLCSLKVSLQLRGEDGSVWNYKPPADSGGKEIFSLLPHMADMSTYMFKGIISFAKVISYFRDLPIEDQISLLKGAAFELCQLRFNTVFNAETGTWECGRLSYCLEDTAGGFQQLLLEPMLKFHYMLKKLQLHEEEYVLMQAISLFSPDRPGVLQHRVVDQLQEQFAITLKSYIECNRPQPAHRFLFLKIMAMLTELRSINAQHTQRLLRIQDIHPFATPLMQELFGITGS
Each line names hits and unclear results; the compound was inactive in the other large screens (follow-up assays come after a bar, where shown). Most compounds without a hit are left out; they make up all but 5.7% or so of the library.

O=C(/C=C/c1cccs1)Nc1sc2c(c1C(=O)O)CCCC2	none
Cc1cc(C)c2[nH]c(O)c(N=NC3=NC(=O)CS3)c2c1	DAX1 inh-1 4.3, AHR activator 95 | AHR act cf 118 | PXR act counter 16
CC12CCC(=O)N1C(C(=O)Nc1nc3c(F)cc(F)cc3s1)CS2 (stereo not drawn)	AHR activator 97 | AHR act cf 79 | PXR act counter 151
CN1CCCCC(NC(=O)c2cccc(F)c2)C1=O (stereo not drawn)	none (no result: DAX1 inh-1, AHR activator)
CN(C)S(=O)(=O)c1ccc(C(=O)OCC2CCCO2)cc1 (stereo not drawn)	none (no result: AHR activator)
CC(C)(C)SCCNC(=O)CN(c1ccc(F)cc1)S(=O)(=O)c1ccccc1	none
O=C1COc2ccc(S(=O)(=O)Nc3cccc(Cl)c3)cc2N1	none
NNC(=O)c1ccccc1-n1cccc1	AHR activator 120.8 | AHR act cf inactive | PXR act counter inactive
Clc1cccc(/C=N\Nc2nccs2)c1	ssDAF-12 act 0.9, AHR activator 117, hgDAF-12 ag 11 | AHR act cf 122 | PXR act counter 37
Cn1nc(NC(=O)C(F)(F)F)c2ncc(-c3ccc(Cl)cc3)nc21	DAX1 inh-1 4.2, AHR activator 133.6 | AHR act cf 130.7 | PXR act counter 37.1
O=C(Nc1ccc(Br)cc1)c1cc(-c2ccncc2)nc2ccccc12	AHR activator 109.4 | AHR act cf 97.0 | PXR act counter 12.0
Cc1cc(C(=O)Nn2c(-c3ccc(Br)cc3)nc3ccccc3c2=O)ccc1[N+](=O)[O-]	AHR activator 83 | AHR act cf 48 | PXR act counter 49
CC1(Cc2ccc(C(F)(F)F)o2)C(=O)Nc2cc(-c3ccc(F)cc3F)ccc21 (stereo not drawn)	none (no result: DAX1 inh-1, AHR activator)
Nc1nc2ccc(Cl)cc2c2nc(-c3ccco3)nn12	AHR activator 107.4 (no result: DAX1 inh-1, ssDAF-12 act, hcDAF12 agonist, hgDAF-12 ag, DAX1 inh-2) | AHR act cf 247.9 | PXR act counter 33.8
Cc1ccccc1NC(=O)COC(=O)CN1C(=O)NC(C)(C)C1=O	none
NNc1nc2ccc(Cl)cc2s1	AHR activator 115 | AHR act cf 106 | PXR act counter 22
S=c1[nH]c(-c2ccccc2)cn1/N=C/c1cccnc1	AHR activator 81.9 | AHR act cf 101.8 | PXR act counter 16.9
Oc1[nH]c2ccc(Br)cc2c1N=NC(=S)NCC1CCCO1 (stereo not drawn)	AHR activator 104.4 | AHR act cf 72.3 | PXR act counter 23.4
O=C(Nc1ccc(F)cc1)c1oc2ccccc2c1NC(=O)C1CCCC1	AHR activator 91.1 (no result: ssDAF-12 act, hcDAF12 agonist, hgDAF-12 ag, DAX1 inh-2) | AHR act cf 135.8 | PXR act counter 36.5
Cc1ccc(-c2cc(-c3ccccc3)c(C#N)c(Br)n2)cc1	none
Cc1c2ccccc2nc2c(F)c(N(C)C)c(F)c(F)c12	AHR activator 121.9, hcDAF12 agonist 5.8 | AHR act cf inactive | PXR act counter 45.6
c1ccc(-c2nc3nc4ccccc4nc3n2Cc2ccco2)cc1	AHR activator 99 | AHR act cf 71 | PXR act counter 20
Cc1ccc(Nc2nc(N)c([N+](=O)[O-])c(N3CCOCC3)n2)cc1C	AHR activator 119 | AHR act cf 83 | PXR act counter 21
CCCc1nn(C)c(C(=O)Nc2cccc3ccccc23)c1Cl	AHR activator 93 | AHR act cf 74
Cc1ccsc1/C=N/NC(=O)c1c[nH]c2ccccc12	AHR activator 101, hgDAF-12 ag 11 | AHR act cf 142 | PXR act counter 42
Clc1ccc(CSc2ccc(-c3ccco3)nn2)cc1	none
O=C(Nc1cccnc1)c1cc(-c2cc(Cl)ccc2O)n[nH]1	none
Cc1ccsc1C(=O)Nc1ccc(S(=O)(=O)N2CCOCC2)cc1	none
O=C(COc1ccc(Cc2ccccc2)cc1)c1ccc(F)cc1	none
C/C(=N\NC(=S)Nc1ccc(F)cc1)c1ccc2c(c1)OCCO2	AHR activator 137.3 | AHR act cf 83.8 | PXR act counter 14.2
CCCOC(=O)c1ccc(NC(=O)c2ccoc2C)cc1	none
CCOc1ccc(NC(=O)CCc2nnc3ccc(N4CCC5(CC4)OCCO5)nn23)cc1	none
O=C(CSc1nc2ccccc2n1CC(=O)N1CCCC1)Nc1ccc2c(c1)OCO2	none
